# Screening results as filed in PubChem BioAssay.
# ALOX12 inh: blocks human arachidonate 12S-lipoxygenase. purified 12hLO, xylenol orange hydroperoxide absorbance. P18054. actives 1.1% (n = 580,000). Potency, µM (titrated, usually from 108 µM), inactives show at the top dose activity change, negative = inhibition, actives largely listed as inhibitors; note: % is set by controls: 0 for no effect and ±100 for the full control effect
# Target sequence (P18054 whole entry, looked up): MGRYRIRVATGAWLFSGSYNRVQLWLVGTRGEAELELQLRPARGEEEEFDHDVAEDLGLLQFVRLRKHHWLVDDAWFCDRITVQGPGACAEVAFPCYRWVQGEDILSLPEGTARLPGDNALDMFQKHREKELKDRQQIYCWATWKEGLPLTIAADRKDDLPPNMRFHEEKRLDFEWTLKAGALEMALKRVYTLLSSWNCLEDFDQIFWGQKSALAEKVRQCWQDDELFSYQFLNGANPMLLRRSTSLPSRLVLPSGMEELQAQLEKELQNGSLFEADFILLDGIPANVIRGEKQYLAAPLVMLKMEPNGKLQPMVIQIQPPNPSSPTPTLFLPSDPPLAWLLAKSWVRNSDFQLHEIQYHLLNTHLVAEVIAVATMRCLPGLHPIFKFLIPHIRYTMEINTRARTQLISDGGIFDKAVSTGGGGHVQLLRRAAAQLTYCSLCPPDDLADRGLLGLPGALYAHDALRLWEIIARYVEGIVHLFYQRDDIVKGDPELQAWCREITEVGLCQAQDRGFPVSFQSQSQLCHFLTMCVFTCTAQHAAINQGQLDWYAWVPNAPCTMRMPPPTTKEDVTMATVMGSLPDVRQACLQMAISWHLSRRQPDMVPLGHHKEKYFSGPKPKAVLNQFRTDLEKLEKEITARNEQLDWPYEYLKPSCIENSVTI
#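 Purified human 12hLO at 150 nM in 25 mM Hepes, 0.01% Triton X-100, pH 7.0, preincubated 15 min at room temperature with compound. Reaction started with 40 uM arachidonic acid, 30 min at room temperature. Hydroperoxide measured by Fe-xylenol orange, 573/405 nm absorbance ratio.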
# ATXN viability: reduces viability in counter-screen for ATXN expression inhibitors; actives 0.49% (n = 400,000); Potency, µM (titrated, usually from 56.7 µM), usual class: cytotoxic; S2 cells (HEK-293 line with an ATXN2-luciferase reporter) viability, CellTiter-Fluor protease fluorescence, 24 h; AID 651635; note: nearly all actives have a fitted effect of over 40% in size
# TGFb inhibitor: inhibitors of TGF-b signaling | AID 588855 | HepG2 CAGA-GFP TGF-b/SMAD3 reporter, GFP fluorescence, 18 h; TGF-beta stimulated, 500 pg/mL final | Potency, µM (top dose mostly 46.1 µM), inactives show at the highest dose activity, negative = inhibition, most hits filed as inhibitors | actives 1.2% (n = 410,000); note: % is set by controls: 0 for no effect and ±100 for the full control effect; nearly all actives have a fitted effect of over 65% in size
#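 Inhibition of TGF-beta-driven CAGA-GFP reporter expression in HEPG2 cells is measured by cellular GFP fluorescence after 18 h stimulation with 500 pg/mL recombinant TGF-beta in 1% FBS medium at 37 degrees C.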
# ATXN2 expr inh: ATXN2 expression inhibition | HEK-293 ATXN2-luciferase reporter, luminescence, 24 h | Potency, µM (highest dose often 57 µM), for inactives: at the highest dose activity change, negative = inhibition, hits mostly inhibitors | actives 0.72% (n = 360,000) | AID 1745845; note: % is set by controls: 0 for no effect and ±100 for the full control effect; nearly all actives have a fitted effect of over 55% in size
#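 qHTS (up to 57 uM final) was run with 24 h compound exposure of reporter cells at 37 °C. Each well was multiplexed: SteadyGlo luminescence measured ATXN2-luciferase expression after a fluorogenic Gly-Phe-AFC viability readout (25 uM final).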
# HepG2 viability: HepG2 cytotoxicity, counter-screen for TGF-b inhibitors; HepG2 CAGA-GFP viability, ATP luminescence, 18 h; Potency, µM (series often up to 46.1 µM), for inactives: top-dose activity change, negative = cytotoxicity, hits mostly cytotoxic; actives 0.76% (n = 410,000); AID 588856
#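 CellTiter-Glo luminescence gave cytotoxicity after 18 hours at 37 degrees C. The cells were HepG2 CAGA-GFP in 1% FBS DMEM, stimulated with 500 pg/mL TGF-beta after compound addition. %Activity was normalised to no-cell wells (complete cell-killing) and DMSO (no toxicity), and curves were fitted and classified.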
# Active calls of the source: *; i = inactive; ? = inconclusive; . = not tested or not shown; ! = not active in a repeat; [ ] = dose if it differs, or a comment. Shown are actives, neighbours in structure and some others; about 2.7% of the full set was active somewhere. Calls come from the whole dose curve; as a rule, active = well fitted curve in the direction sought with a large enough effect; inconclusive = small, poorly fitted or top-dose-only effect, or another doubt; inactive = no such curve, though single readings can be large; an effect the other way counts as inactive or inconclusive. Potency is the fitted concentration of half-maximal effect.
SMILES,ALOX12 inh,ATXN viability,TGFb inhibitor,ATXN2 expr inh,HepG2 viability
Cc1cc(OC(C)C(=O)NNC(=O)Nc2ccc(F)cc2F)cc(C)c1Cl (configuration not stated),1%,i,16µM*,9%,-31%
COc1ccc(C(=O)OCCc2sc[n+](CC(=O)c3ccccc3)c2C)cc1,?,?,-8%,5%,-16%
O=C(O)C(c1ccccc1)N1C(=O)/C(=C\c2ccc(-c3ccccc3Cl)o2)SC1=S (configuration not stated),16%,i,-2%,-15%,-17%
COc1ccc(C(C)(O)c2nc(-c3ccoc3)cs2)cc1 (configuration not stated),28µM*,i,17%,9%,-5%
CCn1c(/C=C/Nc2ccccc2)[n+](CC)c2ccc(Cl)cc21,?,?,-1%,-13%,-12%
Nc1ccccc1C(=O)Nc1ccccn1,0%,.,.,.,.
Cc1ccc(OCC(=O)c2cc(C)c(C)cc2C)c([N+](=O)[O-])n1,0%,i,11µM*,1%,-32%
S=C(N/N=C1/CC2CC=CC12)NC1CCCCC1 (configuration not stated),35µM*,.,.,.,.
CCOC(=O)C1=C(C)NC(=O)NC1c1ccc([N+](=O)[O-])o1 (configuration not stated),0%,i,-8%,.,-1%
Oc1ccc(N=Nc2ccccc2)o1,26%,?,?,-19%,13µM*
O=C(Nc1nnc(C2CC2)s1)c1csc(NC2CCCC2)n1,11%,.,.,.,.
O=C(Nc1ccncc1)c1cc2ccccc2cc1O,-18%,?,13µM*,12%,-14%
CCCCCc1cc(=O)oc2c(C(CCN(CC)CC)c3cc(OC)c(OC)c(OC)c3)c(OC)cc(OC)c12 (configuration not stated),?,32µM*,?,?,18µM*
CC(C)(C)c1ccc(/C=N/Nc2nncn2N)cc1,16%,i,-10%,-5%,3.5µM*
O=C(O)c1ccc(N2CC3CC(C2)c2cccc(=O)n2C3)c(NC(=S)Nc2ccc(Br)cc2)c1 (configuration not stated),40µM*,i,-19%,-4%,-14%
CC(C)C(N)c1csc(Nc2cc(Oc3ccccc3)ncn2)n1 (configuration not stated),34%,?,-16%,-13%,-16%
COc1cccc(NC(=O)c2ccc3nc(Cc4ccccc4)oc3c2)c1,-24%,?,?,?,-3%
O=C(Nc1ccccc1)c1cccnc1NCCc1ccccc1,-5%,i,15%,33%,-5%
COCCNc1c2c(nc3c(-c4ccccc4)c(C)nn13)CCCC2,21%,i,?,-23%,-39%
CC(C)C[C@H]1CNC(=S)N1C[C@H]1CCCN1C[C@H](Cc1ccc(O)cc1)N1C[C@H](Cc2ccccc2)N(CCc2ccccc2)C1=S,?,?,?,-12%,-2%
CC(C)Cn1c([N+](=O)[O-])nc2c1c(=O)[nH]c(=O)n2C,-5%,.,?,?,11µM*
CC(=O)NCCNc1nc(-c2ccccc2C(F)(F)F)nc2ccccc12,-12%,.,.,.,.
CCN1CCN(C2=C(NS(=O)(=O)c3ccccc3)C(=O)c3ccccc3C2=O)CC1,28%,?,11µM*,.,-115%
O=C(O)/C(=C\c1ccc(Cl)c([N+](=O)[O-])c1)c1ccc(S(=O)(=O)N2CCCC2)s1,18µM*,i,4%,-3%,-3%
Cc1oc2ccc(O)c(CN3CCN(C)CC3)c2c1C(=O)Nc1cccc(C(F)(F)F)c1,?,i,-13%,-26%,-35%
SMILES,ALOX12 inh,ATXN viability,TGFb inhibitor,ATXN2 expr inh,HepG2 viability
COC(=O)C1=C(C)N(Cc2ccc(F)cc2)C(=S)NC1c1ccc(Cl)cc1 (configuration not stated),40µM*,.,.,.,.
C[C@@H]1[C@@H](Sc2ccccc2)CC(=O)O[C@@H]1c1ccc(-c2ccccc2)cc1,-9%,22µM*,?,18µM*,11µM*
CC(C)CC(N)c1csc(NC(=O)Nc2ccccc2C(C)(C)C)n1 (configuration not stated),3%,i,14µM*,?,-100%
O=C(CNC(=O)c1ccccc1Br)N/N=C/c1ccccc1O,?,.,?,?,-35%
COc1cc2c(Nc3ccc(Br)cc3F)ncnc2cc1OCC1CCN(C)CC1,-27%[57.4 µM],i,.,31µM*!,.
CC(C)Cc1nnc(NC(=O)Cn2ccc3ccc(F)cc32)s1,17%,.,.,.,.
O=C(/C=C/c1ccccc1)C1=C(O)C(=O)N(CCO)C1c1ccc2c(c1)OCO2 (configuration not stated),7.9µM*,i,1%,-15%[11.3 µM],3%
CCOC(=O)c1ccc(NC(=O)c2c(NC(=O)CCC(=O)O)sc3c2CCCCC3)cc1,20µM*,i,12%,1%,4%
Cn1c(-c2sccc2OCc2ccccc2)n[nH]c1=S,?,i,5%,3%,2%
CC1(NC(=O)c2cn(-c3cccc(Br)c3)nn2)CCS(=O)(=O)C1 (configuration not stated),28%,.,.,.,.
COc1cc(NC(=S)NCCC(c2ccccc2)c2ccccc2)c(OC)cc1Cl,40µM*,i,?,-3%,0%
CC(C)(C)n1nc(-c2ccc(F)cc2)c2c(N)ncnc21,142%,i,?,1%,10%
CCN=C1S/C(=C\c2ccc(-c3cccc(C(=O)O)c3)o2)C(=O)N1CC,.,i,-2%,46%,-17%
Cc1ccc(Oc2ccc(C(F)(F)F)cc2[N+](=O)[O-])c([N+](=O)[O-])n1,0%,?,15%,53%,22µM*
Cc1ccccc1NC(=O)C(C)N1CCC(C(=O)NCc2ccccc2)CC1 (configuration not stated),12%,.,.,.,.
CC(=O)Oc1ccc(OC(C)=O)c(SCCCCCN2CCOCC2)c1,?,?,16µM*,?,-81%
O=C(Nc1ccccc1-c1ccccc1)c1ccncc1,-25%,.,.,.,.
COc1ccc(C(C[N+](=O)[O-])c2c(-c3ccccc3)cc3ccccn23)c(OC)c1 (configuration not stated),1.6µM*,i,10µM*,0%,11µM*
CCC(C)Sc1ccc(-c2nc3cc(C)ccn3c2NC2CCCCC2)cc1 (configuration not stated),35µM*!,?,?,-28%,-30%
Cc1ccc(S(=O)(=O)N2[C@@H](c3ccc(C(C)(C)C)cc3)C(C(=O)O)=CC[C@H]2c2ccc(C(C)C)cc2)cc1,40µM*,?,?,?,-88%
CC(C)(C)c1ccc(N/N=C(\C#N)S(=O)(=O)C(C)(C)C)cc1,-16%,?,?,-32%,-43%
COc1ccccc1NC(=O)c1cc(-c2ccc(C)o2)nc2ccccc12,?,?,0%,-24%,2%
CC(=C/c1ccccc1)/C=N/NC(=O)c1nnn(-c2nonc2N)c1CN1CCC(C)CC1,12%,?,-11%,-33%,-29%
Cc1ccc(-c2csc(-c3c[nH]c4ccccc34)n2)c(C)c1,-26%,i,?,24%,20µM*
Cc1ccc(NC(=O)CN2CCN(C(=O)CCNC(=O)c3ccc(C(C)(C)C)cc3)CC2)cc1,2%,.,.,.,.
CC1Cc2ccccc2N1S(=O)(=O)c1nnc(NC(=O)c2ccccc2)s1 (configuration not stated),-1%,?,14µM*,-17%,-29%
CC(C)(C)C(=O)N1N=C(c2cccs2)CC1c1ccc2nccnc2c1 (configuration not stated),1%,.,.,.,.
